The list is not random: actives were taken first. Their share in the collection is about 12%.
JMJD2A Tudor = inhibitors of human JMJD2A Tudor domain; O75164; AlphaScreen JMJD2A-Tudor / H3K4me3 peptide binding; Potency, µM (series often up to 114 µM), actives largely listed as inhibitors; 390,000 compounds, 4.4% hits; AID 504339; further: nearly all actives have a fitted effect of over 50% in size
PLK1 PBD inh = inhibitors of human PLK1 polo-box domain binding. P53350. Plk1 PBD binding of FITC phosphopeptide, fluorescence polarization. Potency, µM, most hits filed as inhibitors. 360,000 compounds, 2.8% hits; further: series mostly up to about 57 µM; nearly all actives have a fitted effect of over 65% in size
PI5P4Ka inh = inhibitors of human PI5P4K alpha | AID 652105 | 330,000 compounds, 1.2% hits | P48426 | PI5P4Kalpha enzyme, ADP-Glo luminescence, 60 min; stronger effect = lower value | max response, %; active means max response of -50% or lower; inconclusive means between -30% and -50%; inactive means -30% or higher; further: value at the top dose of about 77 µM
Target sequence (P48426 whole entry, looked up): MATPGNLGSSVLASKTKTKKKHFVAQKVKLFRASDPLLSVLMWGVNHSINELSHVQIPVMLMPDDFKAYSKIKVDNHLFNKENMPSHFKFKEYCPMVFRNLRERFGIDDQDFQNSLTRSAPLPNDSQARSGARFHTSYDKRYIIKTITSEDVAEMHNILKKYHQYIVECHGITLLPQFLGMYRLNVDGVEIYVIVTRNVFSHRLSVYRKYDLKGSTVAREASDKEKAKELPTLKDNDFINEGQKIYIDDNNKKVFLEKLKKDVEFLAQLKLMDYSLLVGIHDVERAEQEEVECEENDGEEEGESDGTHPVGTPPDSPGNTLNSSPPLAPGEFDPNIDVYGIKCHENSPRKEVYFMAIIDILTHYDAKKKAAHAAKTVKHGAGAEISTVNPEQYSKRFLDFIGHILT
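ADP-Glo luminescence end-point read after a 60 min room-temperature kinase reaction of PI5P4Kalpha plus substrate, initiated with ATP at 5 microM final. Buffer: 0.038 M HEPES pH 7.4, EGTA, 0.1% CHAPS, 5% DMSO.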
BAZ2B inh = inhibitors of human BAZ2B bromodomain | Q9UIF8 | AlphaScreen BAZ2B-H3K14Ac peptide displacement | Potency, µM (titrated, usually from 114 µM), most hits filed as inhibitors | 360,000 compounds, 4.4% hits; further: nearly all actives have a fitted effect of over 60% in size
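Protein-peptide AlphaScreen: BAZ2B 50 nM, b-H3K14Ac 50 nM, 1x PBS pH 7.4 + 0.01% Tween-20. Preincubation 30 min RT; cpd 30 min RT (top 110 uM); beads 20 min RT, light-protected.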
HP1b binding inh = blocks HP1-beta chromodomain binding to methylated histone tails. P83916. AlphaScreen HP1-beta / biotin-H3K9me3 peptide binding. Potency, µM (top dose mostly 114 µM), hits mostly inhibitors. 390,000 compounds, 0.56% hits. AID 540317; further: nearly all actives have a fitted effect of over 70% in size
Target sequence (P83916 whole entry, looked up): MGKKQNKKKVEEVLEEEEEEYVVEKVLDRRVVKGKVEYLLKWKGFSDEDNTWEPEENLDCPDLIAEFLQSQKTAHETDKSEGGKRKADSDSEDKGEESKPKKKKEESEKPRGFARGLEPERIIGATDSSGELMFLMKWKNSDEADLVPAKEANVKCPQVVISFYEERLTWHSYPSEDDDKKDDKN
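AlphaScreen: HP1-beta (50 nM) preformed 30 min with biotin-H3(1-18)K9me3 peptide (50 nM) in PBS pH 7.4, 0.01% Tween-20. Compound added for 30 min at RT, then streptavidin donor/nickel chelate acceptor beads (10 ug/mL) for 30 min.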
G9a inh = inhibitors of human histone lysine methyltransferase G9a | Q96KQ7 | G9a H3K9 monomethylation, AlphaScreen, 2 h | Potency, µM (series often up to 102 µM), usual class: inhibitors | 350,000 compounds, 8.8% hits; further: nearly all actives have a fitted effect of over 75% in size
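Quantitative HTS format: methyltransferase activity on a biotin-tagged H3K9 peptide is measured by AlphaScreen, using a rabbit anti-monomethyl-H3K9 antibody with streptavidin donor and anti-IgG acceptor beads. Final levels are 20 nM enzyme, 500 nM peptide, 20 uM SAM; 2 h RT.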
A number is an active result; - = inactive; ? = inconclusive; . = no result shown; [ ] = remark or other dose. Unless noted, the call rests on the fitted dose curve; in most records, active means well fitted curve in the direction sought with a large enough effect; inconclusive means small, poorly fitted or top-dose-only effect, or another doubt; inactive means no such curve, though single readings can be large; an effect the other way counts as inactive or inconclusive.

SMILES	JMJD2A Tudor	PLK1 PBD inh	PI5P4Ka inh	BAZ2B inh	HP1b binding inh	G9a inh
CC1CN(c2ccc(NC(=S)Nc3ccc(N4CC(C)OC(C)C4)cc3)cc2)CC(C)O1 (centres undefined)	-	-	-	-	-	45µM
Cn1c(=O)nc2n(-c3ccc(Cl)c(Cl)c3)c3cc(Cl)ccc3cc-2c1=O	-	.	.	.	-	-
COc1ccc(Oc2ncc3ncc(=O)n(C4CC4)c3n2)cc1	.	.	.	.	.	-[0.501 µM]
CC1CN(CCCCOc2ccc(F)cc2)CC(C)O1 (centres undefined)	?	-	-	50µM	50µM	10µM
CC(=N\NC(=O)c1ccccc1)/C(=N/O)C(=O)Nc1ccccc1	-	-	-	56µM	-	-
CN1CCN(c2ccc(NC(=O)COc3cccc4ccccc34)cc2)CC1	?	-	-	?	-	?
O=C(CSc1nnc(NC(=O)C2CC2)s1)NCc1cccs1	-	-	-	-	-	-
CCOc1ccc(-c2cc(C)n3nc(C(=O)Nc4cc(Cl)ccc4O)cc3n2)cc1	-	.	.	-	-	-
CN1CCC/C1=C/C=C1\SC(=S)NC1=O	-	-	-	?	-	10µM
Cc1noc(C)c1COc1ccccc1C(=O)N1CCN(S(=O)(=O)c2ccccc2F)CC1	-	-	-	-	-	?
O=c1[nH]c(=O)c2[nH]c(=O)n(-c3ccccc3)c2[nH]1	-	-	-57	.	-	.
COc1ccc2c(ccc[n+]2[O-])c1	-	-	-	.	-	.
CCCNS(=O)(=O)c1ccc(CCC(=O)NCc2ccco2)cc1	?	30µM	-	-	-	-[12.7 µM]
O=C(c1cnccn1)N1CCC[C@@]2(CCN(Cc3cc(C(F)(F)F)cc(C(F)(F)F)c3)C2)C1	.	.	.	.	.	-[12.7 µM]
S=c1[nH]nc(C2CCCCC2)n1Cc1ccccc1	35.5µM	-	-	-	-	11.2µM
CCN1CCN(Cc2ccc(NC(=O)c3ccc(C)c(NC(=O)c4ccno4)c3)cc2C(F)(F)F)CC1	-	-	-	-	-	-
COc1ccccc1C(CCNCc1ccc(N(C)C)cc1)c1ccc(OC(C)C)cc1 (centres undefined)	13µM	-	-	10µM	?	-[2.33 µM]
O=C(c1ccccc1)c1ccc(OCCCN2CCCC2)cc1	10µM	-	-	?	?	2.5µM
O=C1/C(=C/c2cccnc2)SC(=S)N1CCc1ccccc1	-	-	-	10µM	-	.
CC(C)CC(C(=O)NC(C)(C)C)N(Cc1ccccc1Cl)C(=O)c1snc(C(N)=O)c1N (centres undefined)	-	-	-	-	-	-
CC(C)OCC(O)CN1CCC(Cc2ccccc2)CC1 (centres undefined)	-	-	-	-	-	-
O=[N+]([O-])c1ccc(C(c2sc3nc(-c4ccco4)nn3c2O)N2CCN(Cc3ccccc3)CC2)cc1 (centres undefined)	?	.	.	?	-	?
O=C(NCc1ccco1)c1cccc(Nc2nc3ccc(Br)cc3[nH]2)c1	?	-	-	-	-	?
CN(c1ccccc1)S(=O)(=O)c1ccc(Cl)c(C(=O)Nc2ccccc2N2CCOCC2)c1	-	-	-	-	-	?
CC(C)(C)c1ccc(-c2n[nH]c(=S)n2C2CCCC2)cc1	?	-	.	-	-	7.9µM
SMILES	JMJD2A Tudor	PLK1 PBD inh	PI5P4Ka inh	BAZ2B inh	HP1b binding inh	G9a inh
CC(C)(CNS(=O)(=O)c1cccs1)N1CCOCC1	-	-	-	.	-	.
COc1ccc(OC)c(-c2nc(C(=O)NC3CCN(Cc4ccccc4)CC3)cc3c2[nH]c2ccccc23)c1	?	-	-	?	-	-[12.7 µM]
COc1cc2oc(=O)cc(-c3ccc(-c4ccc(NC(C)=O)cc4)cc3)c2c(OC)c1OC	.	.	.	.	.	-
COc1ccc(CNC2c3ccccc3-c3ccccc32)cc1OC	-	-	-	-	-	?
Cc1cc(S(=O)(=O)n2ccnc2C(C)C)cc([N+](=O)[O-])c1C	-	.	.	-	-	-
CCn1ccc2cc(S(=O)(=O)N3CCC(C(=O)NCc4ccc(OC)cc4)CC3)ccc21	-	.	.	-	-	-
CCCCNCCOCCOc1ccc(C)cc1[N+](=O)[O-]	2.8µM	-	.	?	?	18µM
Nc1nc(SCc2ccccc2Cl)ns1	-	29.9µM	-	-	-	?
Cc1c(F)cccc1NC(=O)CCC(=O)O	-	-	-	-	-	-
COc1cc(-c2noc(CCC(=O)Nc3cccnc3)n2)cc(OC)c1OC	-	-	-	-	-	35.5µM
COc1cc(OC)cc(C(=O)Nc2cccc(NC(=O)c3ccccc3)c2)c1	-	-	-	-	?	-
O=C(c1cc2ccccc2o1)c1cccs1	-	23.8µM	-	-	-	-
O=C(O)CCC1(C(=O)O)OCCc2ccccc21 (centres undefined)	?	-	.	-	-	-
NC(=O)CSc1nc2ccccc2c(=O)n1CCc1ccccc1	-	-	-	-	-	79.4µM
CC1CCCN(CCSc2ccc(Cl)cc2)C1 (centres undefined)	?	-	-	-	?	11µM
O=C1OC(c2ccccc2)=C/C1=C/N1CCCCC1	?	-	.	50.1µM	-	?
Cc1cc(/C=N/NC(N)=S)c(C)n1-c1ccc(Br)cc1	-	-	-	?	-	-
Cc1cccc(NC(=S)N(Cc2ccc(Cl)cc2)Cc2ccc(C(=O)O)cc2)c1	-	-	-	-	-	-
O=C(C1CCN(Cc2ccc(Cl)cc2)CC1)N1CCN(C(c2ccccc2)c2ccccc2)CC1	?	-	-	79.4µM	?	20µM
O=C1c2cccnc2C(=O)N1Cc1ccc(S(=O)(=O)NCc2ccco2)s1	-	-	-	79µM	-	-
O=C(Nc1ccc(-c2csc(Nc3ccc(Cl)cc3)n2)cc1)c1ccccc1	-	-	-	.	-	.
O=c1c(C(c2ccc(Cl)cc2)c2c(O)nc3n(c2=O)CCCS3)c(O)nc2n1CCCS2	-	?	-	-	-	-
O=C(NCCCn1ccnc1)C(=O)NCC(c1cccnc1)N1CCN(c2ccc(F)cc2)CC1 (centres undefined)	-	-	-	50µM	-	50µM
O=C1C(c2c(O)[nH]c3ccccc23)=Nc2ccccc21	-	-	-	-	-	-
O=C(Nc1cc(C(F)(F)F)ccc1Cl)C(O)Cc1ccccc1 (centres undefined)	-	.	.	.	.	.
COc1ccc(C2/C(=C(/O)c3ccc4c(c3)CC(C)O4)C(=O)C(=O)N2CCN2CCOCC2)cc1 (centres undefined)	-	-	-	-	-	45µM
CC1CCN(S(=O)(=O)c2ccc(C(=O)OC(C)C(=O)NC3CCCCC3C)cc2)CC1 (centres undefined)	-	-	-	-	-	32µM
